HT1080 IDH1KD tx: qHTS for induction of synthetic lethality in tumor cells producing 2HG: qHTS for the HT-1080-IDH1KD cell line. HT-1080 IDH1 knockdown viability, ATP luminescence, 48 h. Potency, µM (doses to about 46.1 µM), most hits filed as cytotoxic. actives 2% (n = 360,000)
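Knockdown cells (IDH1KD HT-1080) received compounds 2 h after plating at 750 cells/well and were kept 48 h at 37 °C in 5% FBS RPMI. A CellTiter-Glo luminescence read gave % activity for curve fitting.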
KB-3-1 tox: qHTS assay for MDR1-selective chemotherapeutics: Primary screen using the parental adenocarcinoma cell KB-3-1. KB-3-1 viability, CellTiter-Glo ATP luminescence, 72 h. AID 1347075, 2019. actives 1.4% (n = 400,000). Potency, µM (doses to about 46.1 µM), usual class: cytotoxic; further: nearly all actives have a fitted effect of over 60% in size
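Luminescent ATP read-out (CellTiter-Glo) measures survival of drug-naive KB-3-1 cells after 72 h compound exposure at 37 °C. Titration series was screened from lowest to highest concentration, with DMSO vehicle plates as background controls.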
IL1B secr inh: qHTS for Inhibitors of Inflammasome Signaling: IL-1-beta AlphaLISA Primary Screen. THP-1 LPS/ATP IL-1B secretion, AlphaLISA, 16 h; stronger effect = lower value. activity change, % at 57.5 µM. actives 4.7% (n = 360,000). AID 743279, 2014; in the data active means activity change below about -50%; inconclusive means mostly about -30% to -49%
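Secreted IL-1B measured by AlphaLISA bead assay after 16 h compound exposure of THP-1 cells; compounds (final up to 57.5 uM) added 1 h before LPS (250 ng/mL) and ATP (1.25 mM) stimulation; lower signal means less secretion.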
KB-V1 cytotox: qHTS assay for MDR1-selective chemotherapeutics: Primary screen using the drug-selected MDR subline cells KB-V1; KB-V1 MDR cells viability, CellTiter-Glo, 72 h; Potency, µM (top dose mostly 46.1 µM), hits mostly cytotoxic; actives 3.4% (n = 400,000); further: nearly all actives have a fitted effect of over 60% in size
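KB-V1 MDR subline cells in DMEM (phenol-red free, 10% FBS) exposed to compounds in qHTS concentration series for 72 h at 37 degrees C. Viability read by CellTiter-Glo luminescence; concentration-effect curves fitted after normalization and correction.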
HT1080NT lethal: qHTS for induction of synthetic lethality in tumor cells producing 2HG: qHTS for the HT-1080-NT fibrosarcoma cell line; Potency, µM (titrated, usually from 46.1 µM), most hits filed as cytotoxic; HT-1080-NT fibrosarcoma viability, CellTiter-Glo ATP luminescence, 48 h; actives 1.6% (n = 360,000);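 further: NT is the 2HG producing partner of a matched IDH1 knockdown line; nearly all actives have a fitted effect of over 55% in size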
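Luminescent CellTiter-Glo readout after 48 hours of compound exposure at 37 degrees C defined viability of HT-1080-NT cells. Activity was normalized to DMSO wells and cell-free media wells; concentration-response curves were fitted and assigned curve classes.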
A number is an active result; – = inactive; ? = inconclusive; · = no result given; [ ] = remark or other dose. The list is not random: actives were taken first. Their share in the collection is about 8.8%. Unless noted, the call rests on the fitted dose curve; in most records, active means well fitted curve in the direction sought with a large enough effect; inconclusive means small, poorly fitted or top-dose-only effect, or another doubt; inactive means no such curve, though single readings can be large; an effect the other way counts as inactive or inconclusive.

SMILES	HT1080 IDH1KD tx	KB-3-1 tox	IL1B secr inh	KB-V1 cytotox	HT1080NT lethal
O=[N+]([O-])c1ccc(/C=N/Nc2nc(N3CCCCCC3)nc(N3CCCCCC3)n2)o1	?	6.5µM	?	?	?
COc1cc2c(cc1NC(=O)c1cccc(S(=O)(=O)N(C)C)c1)oc1ccccc12	?	–	–	10µM	–
COc1ccccc1-c1cn[nH]c1-c1ccc(OCc2ccccc2F)cc1O	?	–	-101	–	?
CC1=NN(C(=O)Cc2ccc([N+](=O)[O-])cc2)C(O)(c2ccccc2)C1 (stereo unspecified)	?	–	–	–	?
CCOC(=O)c1ccc(N2C(=O)c3n[nH]c(-c4ccco4)c3C2c2cccc([N+](=O)[O-])c2)cc1 (stereo unspecified)	?	?	-83	18µM	?
N#CC1=C(c2ccccc2)/C(=C/c2ccccc2)OC1=O	–	?	-104.4	?	–
COc1ccc(-c2cc(C(F)(F)F)nc(SCC(=O)NCc3ccco3)n2)cc1OC	–	–	–	–	–
N#CC(c1ccccc1)c1ccc2c(C(F)(F)F)cc(C(F)(F)F)nc2n1 (stereo unspecified)	–	?	-82.6	–	–
Cc1cc2cc(C)c3nnc(SCC(=O)N4CCN(C(=O)c5ccco5)CC4)n3c2cc1C	?	–	-74	–	–
CC1CCN(c2ccc(S(=O)(=O)NC3=NCCCCC3)cc2[N+](=O)[O-])CC1	–	?	–	21µM	?
Cc1cc(NCc2ccccn2)n2nc(C)c(-c3ccccc3)c2n1	–	–	–	–	?
COc1ccc(N(C)S(=O)(=O)c2cccc(C(=O)Nc3nc4ccccc4[nH]3)c2)cc1	?	?	?	16.4µM	–
Cc1ccc(-n2nc3c(=O)n(C(C)C(=O)NCc4ccccc4C)nc(C)c3c2C)cc1 (stereo unspecified)	·	15µM	·	–	·
Cc1cccc(-c2nc(SCC(=O)Nc3cccc(C(F)(F)F)c3)n3[nH]c(=O)cc3n2)c1	·	–	·	?	·
Cc1c(C(=O)N(C)Cc2nc3ccccc3c(=O)[nH]2)oc2ccccc12	?	18µM	–	8.2µM	–
COc1cc(C2c3c(oc4ccccc4c3=O)C(=O)N2c2nnc(C(C)C)s2)cc(OC)c1OC (stereo unspecified)	·	–	·	–	·
COc1ccc(CCn2c(C)c(C(C)=O)c(C(C)=O)c2C)cc1OC	–	?	–	–	–
O=C1[C@H](Oc2ccccc2)[C@@H](c2ccccc2)N1c1ccncc1	?	–	-104.2	–	–
CCOC(=O)c1ccc2nc(NC(=O)c3ccco3)sc2c1	?	–	–	?	–
Cc1sc(NC(=O)COc2ccccc2)c(C#N)c1-c1ccccc1	–	–	–	16.4µM	–
CN(CC(=O)Nc1ccc(Cl)cc1)CC(=O)Nc1cc(Cl)ccc1C#N	–[9.24 µM]	?	-84.5	?	?
COc1ccc(C(=O)NCC(c2cccnc2)N2CCN(c3ccccc3F)CC2)cc1OC (stereo unspecified)	·	–	·	–	·
Cn1cnnc1SCCOc1ccc(Cl)cc1	–	–	-80.0	–	–
Cc1cc(=O)oc2cc(Oc3ccc([N+](=O)[O-])cc3[N+](=O)[O-])ccc12	?	–	-104	?	–
CCCCCn1c(=O)[nH]c2cc(C(=O)N3CCN(c4cccc(Cl)c4)CC3)ccc2c1=O	·	–	·	–	·
SMILES	HT1080 IDH1KD tx	KB-3-1 tox	IL1B secr inh	KB-V1 cytotox	HT1080NT lethal
CCC1Oc2ccc(C)cc2N(CC(=O)NCC2CCCO2)C1=O (stereo unspecified)	–	–	–	–	?
O=C(NNc1c(Cl)cc(Cl)cc1Cl)C1CCC1	–	–	–	–	–
CO/N=C\CC(=O)Nc1ccc(Cl)cc1Cl	8.2µM	?	–	5.8µM	?
Nc1c(C(=O)NCc2ccco2)c2nc3ccccc3nc2n1CCc1ccc(F)cc1	?	–	-116.4	16.4µM	?
COc1ccccc1CNC(=O)Cn1nc(C)n2cccc2c1=O	·	–	·	–	·
COC(C(=O)C(O)C(C)O)C1Cc2cc3cc(OC4CC(OC5CC(O)C(O)C(C)O5)C(O)C(C)O4)c(C)c(O)c3c(O)c2C(=O)C1OC1CC(OC2CC(OC3CC(C)(O)C(O)C(C)O3)C(O)C(C)O2)C(O)C(C)O1 (stereo unspecified)	·	0.0052µM	·	–	·
COc1cccc(Cn2cnc(-c3ccccc3OC)c2C2CC2)c1	?	?	–	18µM	?
Cc1ccc2[nH]c3c(=O)n(CC(=O)Nc4ccccc4N4CCN(C)CC4)ncc3c2c1	–	–	–	–	–
COc1cc(-c2nnc(SCC(=O)Oc3ccccc3Cl)o2)cc(OC)c1OC	·	–	·	–	·
N#C/C(=C\c1ccc(-c2ccc(Br)cc2)o1)C(=O)NCCc1c[nH]c2ccccc12	–	–	-61	–	–
COc1ccc(CNC(=O)c2sc3nc4n(c(=O)c3c2C)CCCCC4)cc1	·	–	·	–	·
CCOC(=O)C1CCN(C(=O)COC(=O)/C=C/c2cccc(OC)c2OC)CC1	–	–	–	–	–
Oc1ccccc1-c1n[nH]c(=S)n1Cc1ccco1	?	–	–	–	?
CC(C)COc1ccc(C(=O)Nc2ccc(SC(F)F)cc2)cc1	–	–	–	–	–
CCOC(=O)c1c(NC(=O)c2cc(Cl)ccc2Cl)sc2c1CCCC2	·	–	·	–	·
COc1ccc(-c2c3c(cc(C)[n+]2[O-])oc2ccc(OC)cc23)cc1	–	?	?	10µM	–
CCOc1ccc(-c2cncc3nccn23)cc1	–	–	-52	–	?
COC(=O)CCCCC1SCC2NC(=O)NC21 (stereo unspecified)	–	–	–	–	–
CCOC(=O)c1cc(C#N)c(N2CCN(C(=O)c3cccc(C(F)(F)F)c3)CC2)nc1C(F)(F)F	?	?	?	?	–
COc1ccc(-n2nnnc2/C=C\Nc2ccccc2C(=O)c2ccccc2)cc1	5.2µM	5.8µM	–	4.6µM	5.8µM
COc1ccc(-c2cn(Cc3ccc(C(=O)NCc4ccc(C)cc4)cc3)c(C(C)N)n2)cc1 (stereo unspecified)	–	–	?	–	–
CC(C)C(c1nnnn1C1CCCC1)N(C)C1CCCCC1 (stereo unspecified)	–	–	–	18µM	–
COc1cc(C(=O)N2CCN(c3ccccn3)CC2)cc(OC)c1OC	–	–	–	–	–
COc1ccc(/C=C/c2c([N+](=O)[O-])c(=O)n(C)c(=O)n2C)cc1O	–	?	-83	?	–
Cc1cc(C(=O)CCl)c(C)n1CCc1ccc(F)cc1	5.2µM	?	-58	?	5.8µM
CCOc1ccc(NC(=O)c2cc(=O)[nH]c3ccccc23)cc1	–	–	–	–	–
